# Experimental data: PubChem BioAssay AID501 (PCMD, 2006)
# Hit rate of the full screen: of about 62,000 compounds, about 35 (0.06%) were called active. The full list was thinned out, with actives kept by preference. Unmarked numbers belong to inactive results. Cut-off read from the data, not from the text of the source: active = inhibition above about 32% (passing the limit was not always enough); inconclusive = no clear call, values can overlap the other calls.
# Molecular target: Cathepsin S (Homo sapiens) (UniProt P25774)
# Sequence (P25774 115-331 limits assumed): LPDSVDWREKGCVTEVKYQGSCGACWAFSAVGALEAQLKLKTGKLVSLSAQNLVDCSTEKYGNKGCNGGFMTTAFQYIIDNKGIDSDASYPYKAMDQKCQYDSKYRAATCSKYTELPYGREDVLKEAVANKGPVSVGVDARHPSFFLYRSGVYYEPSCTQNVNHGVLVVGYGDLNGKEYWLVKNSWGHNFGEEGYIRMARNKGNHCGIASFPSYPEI
# Test: blockers of CTSS protease activity – biochemical, compound mixtures (AID 501);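 note: 0% = enzyme without compound and 100% = blank without enzyme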
# Settings: recombinant cathepsin S, AMC dipeptide fluorescence, pooled mixtures; active compounds read high;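 tested at 5 µM per compound within 10-compound mixtures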
row,Compound,inhibition
1,CC(C)C[C@H](NC(=O)[C@@H]1O[C@H]1C(=O)O)C(=O)NCCCCN=C(N)N,117% (active)
2,Cc1ccc(C(=O)Nc2ccc3c(c2)OCO3)cc1S(=O)(=O)N1CCCCC1,85.5% (active)
3,CCOC(=O)CSc1nnc(CNc2ccc(F)cc2)o1,-5.03%
4,CCc1ccccc1NC(=O)c1cccs1,8.09%
5,CC(CNC(=O)c1ccc(Br)o1)NC(=O)c1ccc(Br)o1 (configuration not stated),6.17%
6,CC(C)NS(=O)(=O)c1ccc(OCC(=O)Nc2ccc3c(c2)OCCO3)cc1,22.9%
7,Cn1c(=O)[nH]c(=O)c2c1nc(N1CCCCCC1)n2CC(=O)c1ccccc1,12.8%
8,CN1CCN(CC(O)COCc2ccc3c(c2)OCO3)CC1 (configuration not stated),5.75%
9,Cc1ccsc1C(C(=O)NC1CCCCC1)N(C(=O)Cc1cccs1)C1CC1 (configuration not stated),6.71%
10,O=C(O)C1CC=CCC1C(=O)NCCc1ccccc1 (configuration not stated),-14.2%
11,Cc1cnc(NC(=O)CSc2nnc(-c3ccccc3)n2Cc2ccccc2)s1,11.8%
12,Cn1c(C(=O)NCCCN2CCN(c3cccc(Cl)c3)CC2)cc2c(=O)n(C)c3ccccc3c21,33% (active)
13,Cn1c(C(=O)NCCN2CCc3ccccc3C2)cc2c(=O)[nH]c3ccccc3c21,45.6% (active)
14,Cc1nn(C)c(C)c1S(=O)(=O)N1CCc2ccccc21,-5.94%
15,COCCCn1c(CCC(=O)O)ccc1-c1ccc(F)cc1,-19.4%
16,COc1ccc(C(=O)Nc2ccc3c(c2)OCO3)cc1OC,-4.12%
17,O=C(Cn1cc2c(n1)CCCCC2)NCCN1CCOCC1,7.2%
18,CSc1sc(C)cc1C1C(C#N)=C(N)N(c2cccnc2)C2=C1C(=O)CCC2 (configuration not stated),1.56%
19,CCN(C(=O)CSc1ncn[nH]1)c1cccc2ccccc12,2.39%
20,Cc1ccccc1N1CC(c2nc3ccccc3[nH]2)CC1=O (configuration not stated),-1.51%
21,O=C(O)C1CCCN(S(=O)(=O)c2cccc3cccnc23)C1 (configuration not stated),-4.15%
22,CCC(=O)NC(=Nc1nc2ccccc2s1)NC(=O)CC,-2.2%
23,CCN(CC)S(=O)(=O)c1ccc2nc(CSc3nnnn3-c3ccc(O)cc3)[nH]c2c1,-6.33%

row,Compound,inhibition
1,Cc1cc(=O)n2nc(N3CCCC(C(=O)NCCC4=CCCCC4)C3)sc2n1 (configuration not stated),19.8%
2,Cc1cccc(N2CCN(C(=O)C3CCN(S(=O)(=O)c4cnc[nH]4)CC3)CC2)c1C,-2.09%
3,COc1ccc(-c2cc3n(n2)CCc2nc4ccccc4n2-3)cc1,-5.35%
4,O=c1cc(CO)oc(CN2CCC(Cc3ccccc3)CC2)c1O,4.81%
5,COc1ccc(N(C(=O)c2cccnc2)S(=O)(=O)c2ccc3c(c2)n(C)c(=O)n3C)cc1,-5.68%
6,Cc1cc(C)nc(SCc2ccccc2C#N)n1,-2.31%
7,COc1ccccc1NC(=O)CSc1nnc(Cn2nnc(-c3ccccc3)n2)n1-c1ccccc1,-0.79%
8,CCOC(=O)CSc1nnc(CNc2nc(-c3ccccc3)cs2)n1C,-5.74%
9,O=C(NCc1ccco1)c1ccc(CS(=O)(=O)Cc2ccc(F)cc2)o1,-5.21%
10,O=C(CC(NS(=O)(=O)c1ccc(Cl)cc1)c1ccco1)NC1CCCC1 (configuration not stated),-2.72%
11,Cc1ccc(C(=O)NCC(=O)O)cc1S(=O)(=O)N1CCCCC1,-10.7%
12,CCc1cc(=O)oc2cc(C)cc(OC(C)C(=O)O)c12 (configuration not stated),-5.16%
13,COc1ccc(-c2noc(CN(C)S(=O)(=O)c3ccc(C)cc3)n2)cc1,8.41%
14,COc1ccc(-c2csc(N3CCN(Cc4ccc5c(c4)OCO5)CC3)n2)cc1,-3.99%
15,Nc1nnc(C2CCCC2)s1,14.3%
16,CCOc1ccc(NC(=O)Nc2ccc(N(C)C(C)=O)cc2)cc1,-16.6%
17,C#CCN1CC(C)/C(=N/O)CC1C (configuration not stated),-8.55%
18,CC(C)c1ccc(NS(=O)(=O)c2cn(C)c(=O)n(C)c2=O)cc1,-0.575%
19,Cc1cc(Cl)ccc1N1C(=O)CC(SCCC(=O)O)C1=O (configuration not stated),1.91%
20,CC(C)(CSc1nncn1/N=C/c1ccco1)NS(=O)(=O)c1ccc(Cl)cc1,6.83%
21,CCN(CCCCOC(=O)c1ccc(OC)c(OC)c1)C(C)Cc1ccc(OC)cc1 (configuration not stated),14.3%
22,CC1CCCC(NC(=O)CN2CCN(Cc3ccc(Cl)cc3)C2=O)C1C (configuration not stated),-3.54%
23,Cc1nnc(SCCCn2c(N3CCCCC3)nc3c2c(=O)[nH]c(=O)n3C)s1,37.6% (active)

row,Compound,inhibition
1,CCCNS(=O)(=O)c1ccc(CCC(=O)NCc2cccnc2)cc1,-3.48%
2,Cc1cc(N2CCCC2=O)cc(C)c1S(N)(=O)=O,14%
3,CCOc1ccccc1Nc1nnc(SCC(=O)Nc2cc(C)on2)s1,8.96%
4,COc1cccc(-c2nc3n(n2)C(c2ccccc2Cl)C(C(N)=O)=C(C)N3)c1 (configuration not stated),-4.19%
5,CCCCSc1nnc(-c2ccc(C)cc2)o1,0.235%
6,Cn1c(=O)cc(SCC(=O)N2CCCC2)c2cc(Cl)ccc21,1.36%
7,COC(=O)C1(S(=O)(=O)C2(C(=O)OC)CCCC2)CCCC1,-5.82%
8,Cn1cnc2c1c(=O)n(Cc1c(Cl)cccc1Cl)c(=O)n2C,-2.21%
9,CCc1cc2c(=O)c(-c3ccon3)c(N)oc2cc1OC,-1.48%
10,Cc1ccc(C(=O)NCC2CCCO2)o1 (configuration not stated),0.56%
11,Cc1ccsc1CNn1cnnc1SCc1ccccc1F,-4.25%
12,Cn1c(C(=O)NCCc2ccsc2)cc2c(=O)n(C)c3ccccc3c21,-2.9%
13,c1ccc2c(c1)OCC(CNc1ncnc3nc[nH]c13)O2 (configuration not stated),-0.615%
14,COC(=O)CN(c1nc(C)c(Cl)c(OC)n1)S(=O)(=O)c1ccc(C)cc1,3.91%
15,Cc1ccc2c(c1)N(C(=O)CCC(=O)N1CCc3ccccc3C1)CCO2,-12.7%
16,COC(=O)c1[nH]c2ccccc2c1NC(=O)CN1CCCc2ccccc21,15.9%
17,COc1ccc(-c2ccc(-c3noc(-c4ccncc4)n3)c(OC)n2)cc1,6.8%
18,Fc1ccc2[nH]c3c(N4CCN(Cc5ccc6c(c5)OCO6)CC4)ncnc3c2c1,-6.06%
19,CCOC(=O)C1CCCN(C(=O)Cn2ncc3c(=O)oc4ccc(C)cc4c32)C1 (configuration not stated),7.33%
20,CCOC(=O)c1c(NC(=O)c2ccc(Br)o2)sc2c1CCCC2,-2.96%
21,C=CCN1C(=O)C(O)(CC(=O)c2ccc(Cl)cc2)c2ccccc21 (configuration not stated),-18%
22,O=C(C1CCCO1)N(Cc1ccccc1)c1ccccc1 (configuration not stated),-2.27%
23,CCN(CC)P(=O)(/C(Cl)=C\Nc1c(C)n(C)n(-c2ccccc2)c1=O)N(CC)CC,0.845%

row,Compound,inhibition
1,CCOC(=O)N1CCC(NC(=O)CCc2cn(C)c3ccccc23)CC1,-4.61%
2,CC(C)n1c(SCC(=O)Nc2ccccc2N2CCCCC2)nc2c1c(=O)n(C)c(=O)n2C,-0.72%
3,O=C(Cn1nnc(-c2ccccc2)n1)NCc1ccccc1,3.11%
4,CC(=O)Nc1nc(C)c(Cc2ccccc2)c(=O)[nH]1,-3.33%
5,CCOC(=O)c1sc(=S)n2c1[nH]c(=O)c1ccc(C(=O)OC)cc12,-0.96%
6,COC(CCN(C)C)(c1ccccc1)c1ccccc1,-4.38%
7,COC(=O)c1[nH]c2cccc(C)c2c1NC(=O)CN1CCCc2ccccc21,51.2% (active)
8,O=C(NCCc1ccco1)c1nn(Cc2ccccc2)c(=O)c2ccccc12,11.9%
9,CC1(C)CC(=O)C(C=NCc2cccnc2)=C(O)C1,-6.24%
10,CCOC(=O)C1CCN(C(=O)C2CCN(S(=O)(=O)CC)CC2)CC1,6.47%
11,CCOC(=O)C1(c2ccccc2)NC(c2ccc(N(C)C)cc2)C2C(=O)N(C)C(=O)C21 (configuration not stated),12.2%
12,C=C(C)Cn1c(N2CCCC2)nc2c1c(=O)[nH]c(=O)n2C,-0.005%
13,CC(NC(=O)CN1CCN(Cc2ccc(Cl)cc2)C1=O)c1ccc2c(c1)OCCO2 (configuration not stated),55.3%
14,Cc1c(-c2nn(C)c(=O)c3ccccc23)oc2ccc(F)cc2c1=O,21.9%
15,C=CCn1c(SCc2cc(C(=O)OC)c(C)o2)nnc1-c1ccncc1,-3.76%
16,CC(=O)Nc1ccc(-c2cn3cccnc3n2)cc1,-4.08%
17,N#Cc1nc(N)nc(N(c2ccccc2)c2ccccc2)n1,49.2% (active)
18,CC(CCc1ccccc1)NC(=O)c1ccc(Br)o1 (configuration not stated),-7.32%
19,CC(C)N1C(=O)C2C(C(=O)NC3CCCCC3)C3C=CC2(O3)C1C(=O)NC1CCCC1 (configuration not stated),-8.37%
20,COCCn1c(=O)[nH]c2cc(C(=O)NCc3cccnc3)ccc2c1=O,4.14%
21,CC1(C)CCCC2=C1CC1C(=O)N(c3ccccc3)C(=O)C1C2 (configuration not stated),8.69%
22,CC(=O)Nc1cccc(NC(=O)c2c(-c3ccccc3)noc2C)c1,-5.8%
23,O=C1c2ccccc2C(=O)N1c1ccccc1S(=O)C(F)(F)F (configuration not stated),16.1%
